Data reported in the supplement of paper PMC10849652.
Of roughly 7,900 targets only a part is listed; those with a hit were picked by preference. About 0.6% of all pairs of compound and target were hits. Values without a mark were called inactive.

How the values were obtained:
Test in all cases: log2 fold change, soluble protein after heating vs DMSO (PISA); higher = thermal stabilisation; K562 cells, 10 uM, 30 min; active = over 0.2 and 3.5 SD of the protein, either way, in both replicates (recomputed)
[1] = compound: CC1=C(C=C(C=C1)NC(=O)C2=CC(=CC=C2)C(C)(C)C#N)NC3=CC4=C(C=C3)N=CN(C4=O)C
In short: (§1)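 K562 cells at 2×10^6 cells/mL were treated with 10 μM compound for 30 min. Aliquots were heated for 3 min across 48°C-58°C, pooled, and extracted in PBS with 0.5% NP-40 at 4°C; soluble protein was the supernatant after 21,000xg for 90 min. Soluble protein was quantified by TMTpro 16plex LC-MS/MS with channel sums equalised, and reported as log2 fold change in thermal stability against DMSO controls, with values from duplicates.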

[2] = compound: CC1=C(C=C(C=C1)NC(=O)C2=CC(=CC=C2)N(C)C)NC(=O)C3=CC=C(C=C3)O
In short: as §1

[3] = compound: CC1=CC=C(C=C1)SC2=C3C=C(SC3=CN=C2)C(=O)N
In short: as §1

[4] = compound: CC1=NC(=CC=C1)C2=C(N=C(N2)C(C)(C)C)C3=CC4=NC=CN=C4C=C3
In short: as §1

Nexturastat A = compound: CCCCN(Cc1ccc(C(=O)NO)cc1)C(=O)Nc1ccccc1 [Nexturastat A]
In short: as §1

vemurafenib = compound: CCCS(=O)(=O)Nc1ccc(F)c(C(=O)c2c[nH]c3ncc(-c4ccc(Cl)cc4)cc23)c1F [vemurafenib]
In short: as §1

[5] = compound: CCCS(=O)(=O)Nc1ccc(F)c(C(=O)c2c[nH]c3ncc(Cl)cc23)c1F
In short: as §1

[6] = compound: CCCc1cc(C)[nH]c(=O)c1CNC(=O)c1cc(-c2ccnc(N3CCN(C)CC3)c2)cc2c1cnn2C(C)C
In short: as §1

givinostat = compound: CCN(CC)Cc1ccc2cc(COC(=O)Nc3ccc(C(=O)NO)cc3)ccc2c1 [givinostat]
In short: as §1

barasertib = compound: CCN(CCCOc1ccc2c(Nc3cc(CC(=O)Nc4cccc(F)c4)[nH]n3)ncnc2c1)CCOP(=O)(O)O [barasertib]
In short: as §1

[7] = compound: CC[C@@H]1C(=O)N(C)c2cnc(Nc3ccc(C(=O)NC4CCN(C)CC4)cc3OC)nc2N1C1CCCC1
In short: as §1

volasertib = compound: CC[C@@H]1C(=O)N(C)c2cnc(Nc3ccc(C(=O)N[C@H]4CC[C@H](N5CCN(CC6CC6)CC5)CC4)cc3OC)nc2N1C(C)C [volasertib]
In short: as §1

[8] = compound: CC[C@H](C)N1C=C(C2=C(C=C(C=C21)C3=CN=C(C=C3)N4CCNCC4)C(=O)NCC5=C(C=C(NC5=O)C)C)C
In short: as §1

epoxomicin = compound: CC[C@H](C)[C@@H](C(=O)N[C@@H]([C@@H](C)O)C(=O)N[C@@H](CC(C)C)C(=O)[C@]1(CO1)C)NC(=O)[C@H]([C@@H](C)CC)N(C)C(=O)C [epoxomicin]
In short: as §1

[9] = compound: CCn1c(C(=O)N(C2CC2)C2CC2)cc2c3c(ncn3C)c(Nc3cc(C)n(C)n3)nc21
In short: as §1

[10] = compound: CCn1cc(-c2ccnc3[nH]c(-c4cccc(CN(C)C)c4)cc23)c(-c2ccc(NC(=O)N(C)C)cc2)n1
In short: as §1

[11] = compound: CN(C)CC(=O)Nc1ccc2[nH]c(=O)c3ccccc3c2c1
In short: as §1

rosiglitazone = compound: CN(CCOC1=CC=C(C=C1)C[C@H]2C(=O)NC(=O)S2)C3=CC=CC=N3 (racemic) [rosiglitazone]
In short: as §1

[12] = compound: CN1C2=C(C3=C1C(=O)N(N=C3)CC4=CC(=CC=C4)N)SC(=C2)S(=O)C
In short: as §1

[13] = compound: CN1CCC(CNc2ccc3ncc(-c4cccc(OC(F)(F)F)c4)n3n2)CC1
In short: as §1

UniProt Q5T6V5, sequence (Q5T6V5 whole entry, looked up): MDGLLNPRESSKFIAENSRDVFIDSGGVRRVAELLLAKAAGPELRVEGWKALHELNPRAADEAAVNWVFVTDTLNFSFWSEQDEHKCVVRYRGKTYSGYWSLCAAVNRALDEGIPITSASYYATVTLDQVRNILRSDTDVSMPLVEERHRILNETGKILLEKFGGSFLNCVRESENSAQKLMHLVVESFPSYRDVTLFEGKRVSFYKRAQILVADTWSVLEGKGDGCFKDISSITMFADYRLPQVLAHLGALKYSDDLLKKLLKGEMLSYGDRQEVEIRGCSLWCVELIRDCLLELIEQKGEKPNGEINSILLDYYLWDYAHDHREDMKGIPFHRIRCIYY
UniProt P61024, sequence (P61024 whole entry, looked up): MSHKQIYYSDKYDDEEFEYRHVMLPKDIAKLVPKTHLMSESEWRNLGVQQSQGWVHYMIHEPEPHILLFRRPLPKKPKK
UniProt O75909, sequence (O75909 whole entry, looked up): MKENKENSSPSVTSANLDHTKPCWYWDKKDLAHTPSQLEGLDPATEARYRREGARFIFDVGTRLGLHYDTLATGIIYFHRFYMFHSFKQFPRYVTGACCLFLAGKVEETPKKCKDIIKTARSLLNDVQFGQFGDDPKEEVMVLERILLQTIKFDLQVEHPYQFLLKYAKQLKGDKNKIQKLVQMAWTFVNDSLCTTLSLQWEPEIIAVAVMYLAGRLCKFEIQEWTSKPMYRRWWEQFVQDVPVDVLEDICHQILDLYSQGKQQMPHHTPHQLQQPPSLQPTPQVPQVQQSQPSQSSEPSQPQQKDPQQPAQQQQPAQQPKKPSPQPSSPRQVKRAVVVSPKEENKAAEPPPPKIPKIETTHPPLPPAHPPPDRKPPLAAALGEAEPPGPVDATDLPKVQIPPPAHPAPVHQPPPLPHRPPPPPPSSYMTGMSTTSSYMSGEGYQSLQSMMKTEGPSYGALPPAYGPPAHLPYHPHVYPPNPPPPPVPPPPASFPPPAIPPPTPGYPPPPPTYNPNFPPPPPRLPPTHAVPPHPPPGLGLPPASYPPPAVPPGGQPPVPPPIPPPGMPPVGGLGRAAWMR
UniProt Q96GQ5, sequence (Q96GQ5 whole entry, looked up): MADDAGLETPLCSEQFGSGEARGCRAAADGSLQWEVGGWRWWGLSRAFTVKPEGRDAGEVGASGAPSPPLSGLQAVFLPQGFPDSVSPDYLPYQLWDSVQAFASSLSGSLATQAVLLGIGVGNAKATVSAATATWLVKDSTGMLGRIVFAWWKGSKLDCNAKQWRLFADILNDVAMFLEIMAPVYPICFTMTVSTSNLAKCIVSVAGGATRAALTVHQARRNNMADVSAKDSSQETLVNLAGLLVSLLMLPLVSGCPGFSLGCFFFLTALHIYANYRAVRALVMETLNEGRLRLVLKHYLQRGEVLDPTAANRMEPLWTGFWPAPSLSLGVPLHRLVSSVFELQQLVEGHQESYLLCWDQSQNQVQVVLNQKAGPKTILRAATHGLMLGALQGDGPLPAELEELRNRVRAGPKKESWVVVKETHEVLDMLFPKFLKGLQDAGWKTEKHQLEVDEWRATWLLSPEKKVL
UniProt Q12873, sequence (Q12873 whole entry, looked up): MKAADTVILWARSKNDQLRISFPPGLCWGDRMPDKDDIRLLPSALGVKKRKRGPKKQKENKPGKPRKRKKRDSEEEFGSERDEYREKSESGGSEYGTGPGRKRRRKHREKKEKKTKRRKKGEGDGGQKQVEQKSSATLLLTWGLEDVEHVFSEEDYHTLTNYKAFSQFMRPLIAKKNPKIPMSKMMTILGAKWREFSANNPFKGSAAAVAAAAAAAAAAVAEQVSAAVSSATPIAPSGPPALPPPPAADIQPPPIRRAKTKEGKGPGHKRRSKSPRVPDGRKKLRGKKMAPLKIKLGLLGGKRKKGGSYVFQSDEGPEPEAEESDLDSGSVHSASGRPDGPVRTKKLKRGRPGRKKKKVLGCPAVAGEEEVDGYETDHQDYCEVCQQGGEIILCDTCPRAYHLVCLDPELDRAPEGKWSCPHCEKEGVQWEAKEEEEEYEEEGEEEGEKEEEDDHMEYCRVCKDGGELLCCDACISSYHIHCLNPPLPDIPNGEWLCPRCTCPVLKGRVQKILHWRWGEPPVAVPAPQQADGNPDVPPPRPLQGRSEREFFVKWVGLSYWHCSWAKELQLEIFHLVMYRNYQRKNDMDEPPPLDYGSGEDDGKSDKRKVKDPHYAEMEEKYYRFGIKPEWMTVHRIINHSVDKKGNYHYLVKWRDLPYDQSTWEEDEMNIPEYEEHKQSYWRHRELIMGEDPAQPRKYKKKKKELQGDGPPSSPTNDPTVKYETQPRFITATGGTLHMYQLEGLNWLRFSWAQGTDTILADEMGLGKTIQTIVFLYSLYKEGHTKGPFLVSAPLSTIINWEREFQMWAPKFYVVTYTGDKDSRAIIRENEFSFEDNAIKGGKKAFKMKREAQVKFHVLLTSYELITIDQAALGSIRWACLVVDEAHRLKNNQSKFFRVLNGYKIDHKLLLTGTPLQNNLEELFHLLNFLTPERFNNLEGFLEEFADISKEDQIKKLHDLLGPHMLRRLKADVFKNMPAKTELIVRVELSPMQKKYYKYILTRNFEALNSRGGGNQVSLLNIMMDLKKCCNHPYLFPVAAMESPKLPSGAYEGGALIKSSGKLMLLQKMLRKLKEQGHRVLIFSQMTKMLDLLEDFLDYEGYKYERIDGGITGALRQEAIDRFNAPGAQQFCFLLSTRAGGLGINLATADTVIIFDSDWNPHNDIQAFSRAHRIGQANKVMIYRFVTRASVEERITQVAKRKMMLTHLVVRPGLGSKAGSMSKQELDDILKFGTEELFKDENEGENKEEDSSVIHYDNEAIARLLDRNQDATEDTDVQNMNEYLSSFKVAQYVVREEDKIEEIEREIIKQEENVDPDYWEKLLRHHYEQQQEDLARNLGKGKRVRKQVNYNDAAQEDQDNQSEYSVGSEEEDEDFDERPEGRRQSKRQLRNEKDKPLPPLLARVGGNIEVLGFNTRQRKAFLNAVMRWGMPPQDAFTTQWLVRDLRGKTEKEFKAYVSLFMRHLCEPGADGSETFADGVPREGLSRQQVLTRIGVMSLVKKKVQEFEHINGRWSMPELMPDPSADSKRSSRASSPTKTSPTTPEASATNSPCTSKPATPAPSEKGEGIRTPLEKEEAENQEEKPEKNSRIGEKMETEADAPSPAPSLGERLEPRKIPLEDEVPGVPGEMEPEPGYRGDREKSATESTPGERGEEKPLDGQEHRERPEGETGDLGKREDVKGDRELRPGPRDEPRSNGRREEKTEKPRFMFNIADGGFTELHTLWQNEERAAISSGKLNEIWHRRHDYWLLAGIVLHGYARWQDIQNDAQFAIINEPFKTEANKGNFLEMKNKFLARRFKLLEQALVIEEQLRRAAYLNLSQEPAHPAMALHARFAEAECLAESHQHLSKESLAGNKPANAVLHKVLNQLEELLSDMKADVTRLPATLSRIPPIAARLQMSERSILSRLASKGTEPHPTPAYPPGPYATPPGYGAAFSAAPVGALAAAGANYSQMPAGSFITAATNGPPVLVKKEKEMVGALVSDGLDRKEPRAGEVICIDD
UniProt P41208, sequence (P41208 whole entry, looked up): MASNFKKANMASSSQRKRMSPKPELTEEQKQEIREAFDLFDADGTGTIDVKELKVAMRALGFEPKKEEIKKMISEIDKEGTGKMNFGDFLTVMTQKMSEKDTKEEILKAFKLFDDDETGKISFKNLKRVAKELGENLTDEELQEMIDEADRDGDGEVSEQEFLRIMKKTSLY
UniProt Q99627, sequence (Q99627 whole entry, looked up): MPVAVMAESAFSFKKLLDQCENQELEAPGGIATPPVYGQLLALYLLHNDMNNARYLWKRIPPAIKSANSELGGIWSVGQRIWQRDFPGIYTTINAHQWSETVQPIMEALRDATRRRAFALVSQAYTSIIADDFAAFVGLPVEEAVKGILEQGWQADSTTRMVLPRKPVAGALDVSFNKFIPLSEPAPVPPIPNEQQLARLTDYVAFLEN
UniProt Q8IX12, sequence (Q8IX12 whole entry, looked up): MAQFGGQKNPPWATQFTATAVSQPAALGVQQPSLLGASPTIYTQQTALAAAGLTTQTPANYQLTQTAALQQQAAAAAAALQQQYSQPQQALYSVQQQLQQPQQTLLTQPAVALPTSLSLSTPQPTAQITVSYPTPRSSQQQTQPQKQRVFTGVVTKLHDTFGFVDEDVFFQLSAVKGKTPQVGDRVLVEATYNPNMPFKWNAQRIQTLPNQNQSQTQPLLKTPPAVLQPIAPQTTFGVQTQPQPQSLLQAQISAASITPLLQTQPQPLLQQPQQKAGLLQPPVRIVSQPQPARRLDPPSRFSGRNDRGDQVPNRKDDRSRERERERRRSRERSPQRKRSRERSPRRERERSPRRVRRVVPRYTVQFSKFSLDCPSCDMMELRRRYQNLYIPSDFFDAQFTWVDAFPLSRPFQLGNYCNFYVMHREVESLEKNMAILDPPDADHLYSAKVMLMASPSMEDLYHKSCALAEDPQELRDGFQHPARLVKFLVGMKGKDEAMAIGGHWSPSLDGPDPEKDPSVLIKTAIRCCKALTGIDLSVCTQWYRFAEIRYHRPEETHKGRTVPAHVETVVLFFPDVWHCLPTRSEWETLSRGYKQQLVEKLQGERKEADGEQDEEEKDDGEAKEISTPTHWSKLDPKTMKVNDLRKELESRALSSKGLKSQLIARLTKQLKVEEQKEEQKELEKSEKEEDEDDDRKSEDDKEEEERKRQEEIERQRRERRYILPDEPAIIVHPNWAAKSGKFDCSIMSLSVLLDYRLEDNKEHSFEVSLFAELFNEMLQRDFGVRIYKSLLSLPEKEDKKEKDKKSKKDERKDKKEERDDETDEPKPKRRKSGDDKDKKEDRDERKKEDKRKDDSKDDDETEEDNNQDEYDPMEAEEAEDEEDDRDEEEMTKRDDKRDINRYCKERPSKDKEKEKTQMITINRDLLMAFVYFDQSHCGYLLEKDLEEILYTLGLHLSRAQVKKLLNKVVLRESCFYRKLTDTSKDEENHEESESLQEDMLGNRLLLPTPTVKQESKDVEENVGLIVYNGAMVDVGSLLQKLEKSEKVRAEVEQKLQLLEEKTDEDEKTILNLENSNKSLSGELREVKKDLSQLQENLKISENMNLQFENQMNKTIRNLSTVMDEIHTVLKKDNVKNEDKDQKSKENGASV

| Target | log2 fold change [1] | log2 fold change [2] | log2 fold change [3] | log2 fold change [4] | log2 fold change (Nexturastat A) | log2 fold change (vemurafenib) | log2 fold change [5] | log2 fold change [6] | log2 fold change (givinostat) | log2 fold change (barasertib) | log2 fold change [7] | log2 fold change (volasertib) | log2 fold change [8] | log2 fold change (epoxomicin) | log2 fold change [9] | log2 fold change [10] | log2 fold change [11] | log2 fold change (rosiglitazone) | log2 fold change [12] | log2 fold change [13] |
| --- | --- | --- | --- | --- | --- | --- | --- | --- | --- | --- | --- | --- | --- | --- | --- | --- | --- | --- | --- | --- |
| CPT1A (UniProt P50416) | 0.069 | -0.077 | -0.054 | -0.114 | 0.083 | 0.11 | 0.022 | 0.09 | 0.048 | 0.01 | -0.048 | -0.047 | 0.045 | -0.003 | -0.076 | -0.064 | 0.013 | 0.025 | -0.053 | 0.333 (active) |
| CKS1B (UniProt P61024) | -0.043 | -0.094 | -0.121 | 0.036 | -0.005 | 0.056 | -0.17 | -0.38 | -0.034 | 0.029 | -0.028 | 0.068 | 0.094 | 0.014 | 0.025 | 0.041 | -0.024 | -0.002 | 0.022 | -0.006 |
| CHD3 isoform 3 (UniProt Q12873) | 0.03 | -0.035 | 0.016 | -0.077 | 0.056 | 0.113 | 0.138 | 0.081 | 0.226 | 0.046 | -0.093 | -0.757 (active) | 0.149 | 0.017 | -0.042 | 0.067 | 0.126 | 0.048 | 0.099 | -0.144 |
| CBS (UniProt P35520) | 0.031 | -0.001 | 0.004 | 0.019 | -0.08 | -0.021 | -0.004 | -0.016 | -0.135 | 0.02 | 0.007 | 0.036 | -0.049 | 0.035 | -0.019 | 0.02 | -0.012 | 0.012 | -0.073 | -0.03 |
| CHERP (UniProt Q8IWX8) | -0.042 | -0.088 | -0.053 | 0.003 | -0.006 | 0.018 | 0.127 | 0.075 | 0.107 | 0.055 | -0.162 | -0.888 (active) | -0.014 | 0.064 | -0.024 | 0.022 | 0.041 | -0.004 | 0.102 | -0.05 |
| CASP3 (UniProt P42574) | -0.049 | 0.086 | 0.009 | 0.065 | -0.025 | -0.009 | 0.022 | 0.113 | -0.029 | -0.005 | 0.012 | 0.014 | -0.033 | 0.273 (active) | 0 | 0.018 | -0.021 | 0.014 | -0.097 | 0.019 |
| COPS8 (UniProt Q99627) | 0.031 | -0.04 | 0 | -0.09 | 0.126 | -0.003 | -0.031 | -0.056 | 0.049 | 0.009 | -0.018 | 0.043 | 0.032 | -0.047 | 0.008 | 0.013 | 0.033 | 0.041 | 0.011 | 0.113 |
| C16orf58 (UniProt Q96GQ5) | -0.04 | 0.001 | 0.021 | 0.003 | -0.049 | -0.007 | 0.005 | -0.075 | -0.012 | -0.011 | -0.055 | -0.013 | -0.005 | 0.029 | 0.015 | -0.018 | 0.006 | 0.039 | -0.037 | -0.086 |
| C4A (UniProt P0C0L4) | -0.154 | 0.19 | 0.111 | 0.215 | -0.008 | 0.148 | -0.02 | -0.287 | 0.001 | 0.021 | -0.147 | -0.216 | -0.048 | -0.316 | -0.079 | 0.197 | 0 | 0.154 | 0.223 | -0.32 |
| C9orf64 (UniProt Q5T6V5) | 0.014 | -0.014 | 0.029 | 0.001 | 0.029 | -0.032 | 0.079 | -0.036 | 0.064 | 0.08 | -0.066 | -0.309 | 0.103 | -0.004 | -0.094 | -0.149 | 0.075 | 0.119 | -0.007 | -0.396 (active) |
| CCNK isoform 4 (UniProt O75909) | 0 | 0.032 | -0.032 | -0.011 | 0.024 | -0.088 | 0 | 0.038 | 0.014 | -0.063 | 0.099 | 0.045 | -0.018 | -0.254 | 0.025 | 0.129 | -0.051 | -0.038 | 0.105 | 0.032 |
| CCAR1 (UniProt Q8IX12) | 0.03 | -0.046 | -0.001 | -0.017 | 0.071 | 0.007 | 0.006 | -0.045 | 0.027 | -0.04 | 0.079 | 0.149 | 0.063 | 0.008 | -0.029 | -0.219 | 0.018 | 0.046 | -0.039 | -0.319 (active) |
| CPD (UniProt O75976) | -0.017 | 0 | -0.01 | -0.016 | -0.001 | -0.017 | -0.021 | -0.062 | 0.016 | 0.011 | -0.152 | -0.33 | -0.017 | 0.025 | 0.036 | -0.044 | -0.024 | 0.002 | 0.029 | -0.399 (active) |
| CNOT1 (UniProt A5YKK6) | 0.016 | -0.007 | -0.027 | 0.014 | 0.062 | 0.044 | 0.046 | 0.013 | 0.044 | 0.044 | -0.051 | -0.312 (active) | 0.056 | -0.028 | -0.028 | 0.028 | 0.061 | 0.013 | 0.011 | -0.082 |
| CCAR2 isoform 2 (UniProt Q8N163) | 0.032 | -0.048 | -0.017 | 0.001 | 0 | 0.042 | 0.05 | 0.28 | 0.144 | 0.026 | -0.08 | -0.343 (active) | 0.031 | -0.018 | -0.057 | -0.025 | 0.044 | 0.047 | 0.003 | -0.145 |
| CETN2 (UniProt P41208) | -0.015 | -0.016 | -0.146 | -0.071 | -0.188 | -0.008 | -0.335 (active) | -0.034 | -0.034 | -0.013 | 0.149 | 0.159 | -0.006 | -0.074 | 0.074 | 0.065 | -0.058 | -0.01 | -0.018 | 0.037 |
